# Measured values: article PMC5540273 (PLoS ONE, 2017)
# Tests used:
# Details in all cases: concentration: 1 μM, replicates: in singlicate; n = 1
# [1] = tested on: MRCKA
# [2] = tested on: T1, MRCKB
# T1 construct: gene CDC42BPB
# [3] = tested on: MST1R
# [4] = tested on: T2, MST1
# T2 construct: gene STK4
# [5] = tested on: T3, MST2
# T3 construct: gene STK3
# [6] = tested on: T4, MST3
# T4 construct: gene STK24
# [7] = tested on: MST4
# [8] = tested on: MTOR
# [9] = tested on: MUSK
# [10] = tested on: MYLK2
# [11] = tested on: MYLK4
# [12] = tested on: MYLK
# [13] = tested on: MYO3A
# [14] = tested on: MYO3B
# [15] = tested on: T5, NDR1
# T5 construct: gene STK38
# [16] = tested on: NDR2
# [17] = tested on: NEK10
# [18] = tested on: NEK11
# [19] = tested on: NEK1
# [20] = tested on: NEK2
# 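Also: KINOMEscan kinase panel screen.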
SMILES,%Inh [1] [%],%Inh [2] [%],%Inh [3] [%],%Inh [4] [%],%Inh [5] [%],%Inh [6] [%],%Inh [7] [%],%Inh [8] [%],%Inh [9] [%],%Inh [10] [%],%Inh [11] [%],%Inh [12] [%],%Inh [13] [%],%Inh [14] [%],%Inh [15] [%],%Inh [16] [%],%Inh [17] [%],%Inh [18] [%],%Inh [19] [%],%Inh [20] [%]
CNc1nccc(-c2c(-c3ccc(F)cc3)ncn2CCCN2CCOCC2)n1 [SB-222516],8,0,0,0,14,14,0,11,0,0,0,0,0,0,0,28,0,0,0,0
Nc1n[nH]c2nnc(-c3ccccc3)cc12 [SB-517389],16,0,27,0,5,0,0,14,8,13,24,19,0,0,14,0,17,0,0,5
O=C(NCCCN1CCCC1=O)c1cnc(NCc2cc(Cl)ccc2Cl)nc1NC1CCNCC1,0,0,72,8,0,32,44,36,7,1,3,11,0,0,0,0,0,0,0,7
Clc1cccc(-c2nc(Nc3ccncc3)c3ccccc3n2)c1 [GW873004],3,42,0,27,45,9,0,36,0,0,0,0,15,17,15,0,0,0,0,0
CCn1c(-c2ccncc2)nc2cnccc21 [SB-735216],23,0,27,0,0,0,13,0,5,15,0,24,19,0,28,0,0,51,0,8
Cl.Cl.c1ccc(-c2cc3ccncc3cc2OC2CCNCC2)cc1 [GSK1122999],52,17,53,21,6,12,0,12,13,20,21,25,10,0,0,0,24,0,0,17
Cc1ccc(NC(=O)c2cccc(C#N)c2)cc1-c1ccc(C(=O)Nc2ccncc2)cc1 [GSK1398463],3,8,38,0,0,0,0,4,10,26,7,14,0,0,0,0,1,0,27,28
COC(=O)c1cccc(NC(=O)NCCNc2ccnc(Nc3ccc(F)cc3)n2)c1 [GSK1379883],0,0,25,0,5,0,0,37,4,0,6,11,31,0,0,27,8,10,0,0
Nc1nc(-c2ccc3c(N)n[nH]c3c2)cc(N2CCC[C@@H](C(=O)Nc3ccccc3)C2)n1.O=C(O)C(F)(F)F.O=C(O)C(F)(F)F [GSK2288359],2,0,14,0,30,0,0,15,4,5,9,27,19,0,1,5,0,0,0,0
Cl.c1ccc(Cn2ccc3cc(Nc4ncnc5ccccc45)ccc32)cc1 [GW275568],7,11,43,0,22,17,0,16,11,19,26,21,16,0,32,1,29,0,0,14
CS(=O)(=O)CCNCc1ccc(-c2ccc3ncnc(Nc4ccc(OCc5ccccc5)c(Cl)c4)c3c2)o1.Cl [GW574783],0,2,17,23,0,0,0,30,19,16,2,7,0,0,0,0,23,26,0,0
CC(=O)Nc1n[nH]c2ncc(-c3ccccc3)cc12 [SB-548492],0,10,41,0,1,5,15,6,9,37,28,23,25,0,8,17,0,18,0,9
O=c1cc(N2CCOCC2)nc2n(Cc3cccc(Cl)c3)ccn12 [GSK2296823],7,16,17,0,11,0,0,62,11,2,0,61,0,0,8,0,0,0,0,10
O=C(Nc1ccccc1)Nc1ccc(Oc2ccc3nccn3n2)cc1,0,0,18,0,0,11,0,12,9,0,0,11,0,0,16,0,0,0,0,0
CC(C)N1CCC(n2cnc(-c3ccc(F)cc3)c2-c2ccnc(N)n2)CC1 [SB-223132],18,0,0,0,0,29,0,27,0,6,9,19,0,0,7,0,9,0,11,0
COc1ccc(Nc2nccc(N3CCC(NC(=O)Nc4ccc5c(c4)OCO5)C3)n2)cc1 (centres unmarked) [GSK1379745],11,0,0,6,0,32,0,35,17,6,0,25,0,3,0,0,0,0,0,0
Nc1nc(-c2ccc3c(N)n[nH]c3c2)cc(N2CCCCC2)n1 [GSK2228768],0,0,11,0,0,0,0,0,3,0,0,1,0,0,0,0,0,0,0,3
Fc1ccc(-c2ncn(CCCNCc3ccccc3)c2-c2ccncc2)cc1,0,18,18,2,39,11,0,11,9,0,0,13,7,22,0,19,34,19,0,0
Cl.Cn1ccc(-c2cccc(Nc3ccnc4cc(-c5nccs5)ccc34)c2)n1 [GW525701],37,0,29,0,0,0,0,35,0,0,0,7,43,0,19,0,4,15,0,0
